Test results reported in PubChem BioAssay AID1923 (Vanderbilt High Throughput Screening Facility, 2009).
Calls of active or inactive are those of the source.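 How the source made its calls: active means compound that boosted calcium signal to a low acetylcholine dose in a dose-dependent way; inactive means the rest.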

Molecular target: Muscarinic acetylcholine receptor M4 (Rattus norvegicus) (UniProt P08485)
Experiment: potentiation of acetylcholine response at rM4 – cell-based, analogs, calcium mobilization, Gqi5, SAR follow-up (AID 1923)
Settings: CHO-K1 rM4/Gqi5, calcium mobilization Fluo-4, ACh EC20

Muscarinic acetylcholine receptor M4 (Rattus norvegicus), sequence (P08485 whole entry, looked up): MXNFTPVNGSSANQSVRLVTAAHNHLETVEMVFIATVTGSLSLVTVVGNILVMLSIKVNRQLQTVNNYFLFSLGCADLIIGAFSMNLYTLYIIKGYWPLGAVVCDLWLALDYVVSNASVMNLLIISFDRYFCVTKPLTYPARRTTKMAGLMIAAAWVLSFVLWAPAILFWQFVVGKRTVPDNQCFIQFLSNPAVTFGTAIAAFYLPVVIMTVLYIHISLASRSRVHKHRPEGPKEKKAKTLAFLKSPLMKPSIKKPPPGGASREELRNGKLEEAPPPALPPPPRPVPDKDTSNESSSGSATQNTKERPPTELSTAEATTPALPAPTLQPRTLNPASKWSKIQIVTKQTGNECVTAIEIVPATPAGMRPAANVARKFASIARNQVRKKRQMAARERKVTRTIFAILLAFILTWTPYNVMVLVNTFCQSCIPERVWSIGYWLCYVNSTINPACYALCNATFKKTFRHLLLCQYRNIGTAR

outcome, active:
Cc1cc(OCCN2CCOCC2)nc2sc(C(=O)Nc3ccccc3)c(N)c12 active; fitted 5.81 uM
COc1ccc(CNC(=O)c2sc3nc(OCCN4CCCC4)cc(C)c3c2N)cc1 active; fitted 8.24 uM
COCCCNC(=O)c1sc2nc(OCCN3CCOCC3)cc(C)c2c1N active; fitted 6.25 uM
Cc1cc(OCc2ccncc2)nc2sc(C(=O)NCc3cc(F)ccc3F)c(N)c12 active; fitted 1.58 uM
Cc1cc(OCCCN(C)C)nc2sc(C(=O)NCc3cc(F)ccc3F)c(N)c12 active; fitted 2.75 uM
COc1ccc(CNC(=O)c2sc3nc(OCc4cccnc4)cc(C)c3c2N)cc1 active; fitted 2.21 uM
COc1ccc(CNC(=O)c2sc3nc(OCc4ccncc4)cc(C)c3c2N)cc1 active; fitted 1.97 uM
Cc1cc(OCc2ccccn2)nc2sc(C(=O)NCc3cccc(F)c3F)c(N)c12 active; fitted 5.4 uM
Cc1cc(OCc2ccncc2)nc2sc(C(=O)NCc3cccc(F)c3F)c(N)c12 active; fitted 1.61 uM
Cc1cc(OCCCN(C)C)nc2sc(C(=O)NC3COC3)c(N)c12 active; fitted 2.58 uM
COc1ccc(CNC(=O)c2sc3nc(OCCN4CCOCC4)cc(C)c3c2N)cc1 active; fitted 6.47 uM
Cc1cc(OCCN2CCOCC2)nc2sc(C(=O)NC(C)(C)C)c(N)c12 active; fitted 8.73 uM
Cc1cc(OCCN2CCOCC2)nc2sc(C(=O)NC3COC3)c(N)c12 active; fitted 7.42 uM
COc1ccc(CNC(=O)c2sc3nc(OCc4ccccn4)cc(C)c3c2N)cc1 active; fitted 1.77 uM
Cc1cc(OCCN2CCOCC2)nc2sc(C(=O)NC(C)C)c(N)c12 active; fitted 7.15 uM

outcome, inactive:
COc1ccc(CNC(=O)c2sc3nc(OCCCN(C)C)cc(C)c3c2N)cc1
COc1ccc(CNC(=O)c2sc3nc(OCCN(C)C)cc(C)c3c2N)cc1
CCCOc1cc(C)c2c(N)c(C(=O)NCc3ccc(OC)cc3)sc2n1
CCCCCOc1cc(C)c2c(N)c(C(=O)NCc3ccc(OC)cc3)sc2n1
COc1ccc(CNC(=O)c2sc3nc(OCC4CCCN(C)C4)cc(C)c3c2N)cc1 (configuration not stated)
COc1ccc(CNC(=O)c2sc3nc(OC(C)C)cc(C)c3c2N)cc1
Cc1cc(OCc2ccccn2)nc2sc(C(=O)NCc3cc(F)ccc3F)c(N)c12
